# Whole data set: some 110,000 compounds, median “z-score” near -0.1, cut for the highest 2% near 2. Only a selection was taken, and the highest values are over-represented in it overall.
# Target: Metabotropic glutamate receptor 8 (Rattus norvegicus) (UniProt P70579)
# Test: mGluR8 Gi/Go-coupled signaling modulation – cell-based, rat, thallium flux, HTS, primary screen (AID 488969)
# Settings: HEK293 rat mGluR8, GIRK (G protein-gated inwardly rectifying potassium channel) thallium flux, FluoZin2; at 10 µM; stronger effect = higher value; submaximal glutamate (EC20) added with thallium
# Sequence of Metabotropic glutamate receptor 8 (Rattus norvegicus) (P70579 whole entry, looked up): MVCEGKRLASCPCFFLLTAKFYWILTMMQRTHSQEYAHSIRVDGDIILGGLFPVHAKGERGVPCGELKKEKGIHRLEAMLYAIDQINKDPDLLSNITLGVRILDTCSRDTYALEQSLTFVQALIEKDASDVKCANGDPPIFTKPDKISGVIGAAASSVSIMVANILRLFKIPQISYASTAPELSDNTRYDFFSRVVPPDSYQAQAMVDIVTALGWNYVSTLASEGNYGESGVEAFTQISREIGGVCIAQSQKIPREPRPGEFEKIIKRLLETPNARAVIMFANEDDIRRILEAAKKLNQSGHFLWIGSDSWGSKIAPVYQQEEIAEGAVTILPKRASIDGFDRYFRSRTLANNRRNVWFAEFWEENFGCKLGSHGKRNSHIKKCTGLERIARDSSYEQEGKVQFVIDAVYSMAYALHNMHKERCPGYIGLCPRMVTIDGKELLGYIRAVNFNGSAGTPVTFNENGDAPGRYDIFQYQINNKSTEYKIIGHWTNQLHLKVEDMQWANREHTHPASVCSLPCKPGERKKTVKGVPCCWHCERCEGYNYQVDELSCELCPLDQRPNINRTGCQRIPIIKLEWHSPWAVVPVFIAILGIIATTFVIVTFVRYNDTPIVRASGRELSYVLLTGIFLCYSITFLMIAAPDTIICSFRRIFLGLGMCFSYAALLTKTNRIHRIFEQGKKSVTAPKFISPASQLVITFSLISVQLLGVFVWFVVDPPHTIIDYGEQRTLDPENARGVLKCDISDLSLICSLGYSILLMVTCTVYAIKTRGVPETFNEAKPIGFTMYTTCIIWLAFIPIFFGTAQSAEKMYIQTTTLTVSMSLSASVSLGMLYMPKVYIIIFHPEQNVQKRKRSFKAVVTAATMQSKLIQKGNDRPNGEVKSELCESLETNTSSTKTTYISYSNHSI
row,SMILES,z-score
1,Fc1ccc(NC(=S)NCCc2ccccc2)c(F)c1F,2.71
2,CCOC(=O)C(CCOc1cccc(CC)c1)C(=O)OCC,-0.709
3,CC(=O)N1N=C(c2ccc(C)cc2)OC1c1ccc(C(C)C)cc1 (configuration not stated),-0.402
4,Cc1cccc(NC(=O)CSc2nsc(SCC(=O)Nc3cccc(C)c3)c2C#N)c1,-0.0761
5,Cc1c(NC(=O)CCC2CCCCC2)c(=O)n(-c2ccccc2)n1C,2.9
6,CCOC(=O)c1ccccc1Nc1cn(C(C)=O)c2ccccc12,2.73
7,Oc1[nH]c2ccccc2c1/C=N/c1nccs1,2.09
8,CN(Cc1ccccc1)c1ccc(N2C(=O)CCCC2=O)cc1[N+](=O)[O-],-0.202
9,O=C(CCSc1ccccc1)Nc1nccs1,0.115
10,CN(C(=O)Nc1ccc(Cl)cc1Cl)[C@H]1c2cc(Br)ccc2OC[C@H]1CO,-0.211
11,CCn1c(Cc2ccccc2)nnc1SCC(=O)Nc1ccc(N2CCOCC2)c(Cl)c1,-0.645
12,COc1ccc(S(=O)(=O)Cc2ccc(C(=O)NCc3cccnc3)o2)cc1,-0.0868
13,CCc1cccc(OCC(=O)Nc2ccc(S(=O)(=O)Nc3onc(C)c3C)cc2)c1,-0.0589
14,CCOC(=O)C1CCc2sc(N)c(C#N)c21 (configuration not stated),2.38
15,CCC(=O)Nc1ccc(S(=O)(=O)N2CCCCC2)cc1OC,0.0489
16,Cc1cccc(-n2c(SCc3cc(=O)n4ccsc4n3)nc3ccccc3c2=O)c1,-0.276

row,SMILES,z-score
1,O=C(O)CCCn1nc(C(F)(F)F)c2c1CCCCC2,-0.241
2,CN(C1CCCCC1)S(=O)(=O)c1ccc2c(c1)c(=O)c(C(=O)N1CCc3ccccc3C1)cn2C,-1.33
3,CCCn1c(-c2ccc(F)cc2)cnc1SCC(=O)O,-0.678
4,CCn1c(-c2ccccc2)c[nH]c1=S,0.254
5,CC(C)Oc1ccc(C2CC(=O)N(c3ccc(N(C)C)cc3)C2=O)cc1 (configuration not stated),-0.0638
6,CC(O)c1n(C)c(Cl)c[n+]1C (configuration not stated),-0.00128
7,COc1ccc(S(=O)(=O)Nc2cc(Sc3ncn[nH]3)c(O)c3ccccc23)cc1,0.366
8,Cn1cc(-c2nnnn2-c2ccc(Cl)cc2)c(C(F)(F)F)n1,0.131
9,CN(C)C(=O)N1CCCC(C(=O)NCc2ccccc2)C1 (configuration not stated),-0.341
10,CCN1CCN(CCCNC(=O)c2cc3c(=O)[nH]c4ccccc4c3s2)CC1,0.477
11,O=C(NC(=S)Nc1nc(-c2ccccc2)cs1)c1cccs1,1.03
12,COC(=O)[C@H](CCSC)NC(=O)N1CCC(C)CC1,0.07
13,CCCNc1nc(N2CCOCC2)nc(N2CCOCC2)n1,-0.0765
14,CC1CN(C(=O)C2CCCC2)C(C)CN1C(=O)C1CCCC1 (configuration not stated),0.888
15,CCCN1C2=NS(=O)(=O)CCN2c2ccccc21,0.249
16,COc1ccc(OCC(=O)Nc2ccccc2OC(F)F)cc1,2.69

# Reference: PubChem BioAssay AID488969 (Vanderbilt High Throughput Screening Facility, 2010)
